Source: PubChem BioAssay
HT1080NT lethal: kills 2HG-producing HT-1080-NT fibrosarcoma cells; AID 686970; actives 1.6% (n = 360,000); Potency, µM (titrated, usually from 46.1 µM), for inactives: at the top dose activity, negative = less viability, hits mostly cytotoxic; HT-1080-NT fibrosarcoma viability, CellTiter-Glo ATP luminescence, 48 h;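 note: NT is the 2HG producing partner of a matched IDH1 knockdown line; potency is the fitted concentration of half-maximal effect; 0% = DMSO-treated cells and -100% = media-only wells without cells; nearly all actives have a fitted effect of over 55% in size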
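Fibrosarcoma NT cells, 750 per well in 5% FBS RPMI, were exposed to compound for 48 hours. Viability: CellTiter-Glo luminescence.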
DT40 TDP1 CPT: DT40-hTDP1 cell growth loss with CPT. chicken DT40 Tdp1-/-;hTDP1 cells + 20 nM CPT, ATP luminescence, 48 h. Potency, µM (highest dose often 46.2 µM), for the others: top-dose activity change, negative = growth inhibition, most hits filed as inhibitors. actives 12% (n = 420,000); note: potency is the fitted concentration of half-maximal effect; nearly all actives have a fitted effect of over 55% in size
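Cell growth measured by CellTiter-Glo luminescence after a minimum 48 h, 37 C compound exposure with 20 nM CPT in Tdp1-knockout DT40 cells stably expressing hTDP1, seeded 400/well; qHTS titration format.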
HT1080 IDH1KD tx: HT-1080 IDH1 knockdown cell toxicity (counter line) | AID 686971 | actives 2% (n = 360,000) | Potency, µM (doses to about 46.1 µM), without a hit: top-dose activity, negative = toxicity, hits mostly cytotoxic | HT-1080 IDH1 knockdown viability, ATP luminescence, 48 h;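 note: potency is the fitted concentration of half-maximal effect; 0% = DMSO wells and -100% = cell-free medium wells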
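Viability of IDH1-knockdown HT-1080 fibrosarcoma cells was assessed by CellTiter-Glo after 48 h at 37 °C with titrated compound; concentration-effect curves were classified by fit quality and response size.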
TDP1 cell noCPT: qHTS for Inhibitors of human tyrosyl-DNA phosphodiesterase 1 (TDP1): qHTS in cells in absence of CPT | DT40 Tdp1-/- hTDP1 cells, no CPT, ATP luminescence, 48 h | Potency, µM (series often up to 46.2 µM), without a hit: at the highest dose activity change, negative = growth inhibition, hits mostly inhibitors | actives 15% (n = 420,000) | AID 686978, 2013; note: potency is the fitted concentration of half-maximal effect; nearly all actives have a fitted effect of over 55% in size
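Seeded 400 DT40-hTDP1 cells/well (vehicle DMSO, no 20 nM CPT); pinned compounds; ≥48 hr at 37 °C; CellTiter-Glo luminescence as viability measure.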
IL-1B inflam inh: inflammasome signaling inhibition, IL-1 beta readout; THP-1 LPS/ATP IL-1B secretion, AlphaLISA, 16 h; hits give low values; activity change, % at 57.5 µM; actives 4.7% (n = 360,000); AID 743279; in the data active = activity change below about -50%; inconclusive = mostly about -30% to -49%
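Secreted IL-1B measured by AlphaLISA bead assay after 16 h compound exposure of THP-1 cells; compounds (final up to 57.5 uM) added 1 h before LPS (250 ng/mL) and ATP (1.25 mM) stimulation; lower signal means less secretion.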
ELG1 repair inh: inhibitors of ELG1-dependent DNA repair in HEK293T cells. Potency, µM (series often up to 46.1 µM), for the others: at the top dose activity change, negative = inhibition, actives largely listed as inhibitors. AID 504467. HEK293T ELG1-luciferase reporter, luminescence, 16 h; DNA damage induced by 5-fluorouridine. actives 2.3% (n = 330,000); note: potency is the fitted concentration of half-maximal effect; nearly all actives have a fitted effect of over 55% in size
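Step one: seed 2,000 cells per well. Step two: pin-transfer compound or DMSO alongside 5-fluorouridine. Step three: incubate 16 hr, 37 °C, 5% CO2. Step four: add ONE-Glo, wait 30 min, read luminescence.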
* marks the source's active call; other numbers are inactive results. Shown are actives, neighbours in structure and some others; about 19% of the full set was active somewhere. Unless noted, calls come from the whole dose curve; as a rule, active = well fitted curve in the direction sought with a large enough effect; inconclusive = small, poorly fitted or top-dose-only effect, or another doubt; inactive = no such curve, though single readings can be large; an effect the other way counts as inactive or inconclusive. Unless noted, % is set by controls: 0 for no effect and ±100 for the full control effect.

Screening CC(C)(C)CNc1cc(N2CCCC2)ccc1[N+](=O)[O-] returned HT1080NT lethal 4%, DT40 TDP1 CPT -20%, HT1080 IDH1KD tx 4%, TDP1 cell noCPT -24%, IL-1B inflam inh 0 and ELG1 repair inh -2%.
Screening CCOc1cc(/C=C(\CC(=O)O)c2nc3ccccc3s2)ccc1OCC(=O)Nc1cccc(C(F)(F)F)c1 returned HT1080NT lethal -9%, DT40 TDP1 CPT inconclusive, HT1080 IDH1KD tx -15%, TDP1 cell noCPT inconclusive and IL-1B inflam inh -8.
`COc1ccccc1CNC(=O)C1CCCN(c2nnc(C)c3c(C)n(-c4ccccc4)nc23)C1` (configuration not stated) gave DT40 TDP1 CPT 21µM* and TDP1 cell noCPT 21µM*.
COc1ccc(OC)c(-n2c(SCC(=O)NCC3CCCO3)nc3ccccc3c2=O)c1 (configuration not stated) was read as HT1080NT lethal -5%, DT40 TDP1 CPT -13%, HT1080 IDH1KD tx -3%, TDP1 cell noCPT -11%, IL-1B inflam inh -22 and ELG1 repair inh 13%.
CCCOC(=O)c1ccc(-c2ccc(C=O)o2)cc1 was read as HT1080NT lethal 0%, DT40 TDP1 CPT -24%, HT1080 IDH1KD tx -2%, TDP1 cell noCPT inconclusive, IL-1B inflam inh -5 and ELG1 repair inh inconclusive.
`CC(OC(=O)/C=C/c1ccc2ccccc2n1)C(=O)NCc1ccccc1` (configuration not stated) gave HT1080NT lethal 3%, DT40 TDP1 CPT inconclusive, HT1080 IDH1KD tx 11%, TDP1 cell noCPT inconclusive, IL-1B inflam inh -75* and ELG1 repair inh -2%.
For C#CC(=O)N(c1ccc(OC)cc1OC)C(C(=O)NC1CCCC1)c1cccs1 (configuration not stated) the results were HT1080NT lethal 0.92µM*, DT40 TDP1 CPT inconclusive, HT1080 IDH1KD tx inconclusive, TDP1 cell noCPT 2.1µM*, IL-1B inflam inh -102* and ELG1 repair inh 1%.
For Cc1sc2ncnc(OCC(=O)N3CCN(C(=O)c4ccco4)CC3)c2c1C the results were HT1080NT lethal -7%, DT40 TDP1 CPT -5%, HT1080 IDH1KD tx 5%, TDP1 cell noCPT 4%, IL-1B inflam inh -2 and ELG1 repair inh -10%.
Screening O=[N+]([O-])c1cc(S(=O)(=O)C(F)(F)F)ccc1N1CCN(c2ccccc2)CC1 returned HT1080NT lethal -5%, DT40 TDP1 CPT inconclusive, HT1080 IDH1KD tx -5%, TDP1 cell noCPT 16µM*, IL-1B inflam inh inconclusive and ELG1 repair inh -21%.
O=C1NC[C@H](Cc2ccccc2)N(C[C@@H]2CCCN2C[C@H](Cc2ccccc2)N2C[C@H](Cc3ccc(O)cc3)N(CCc3ccccc3)C(=O)C2=O)C1=O was read as HT1080NT lethal inconclusive, DT40 TDP1 CPT inconclusive, HT1080 IDH1KD tx inconclusive, TDP1 cell noCPT inconclusive and IL-1B inflam inh -60*.
COc1ccc(-c2c(C#N)c(N)nc3c2CCCC3)cc1OC was read as HT1080NT lethal 3%, DT40 TDP1 CPT -19%, HT1080 IDH1KD tx -1%, TDP1 cell noCPT -27% and IL-1B inflam inh -15.
For CCOC(=O)C1CCCN(C(=O)c2ccc3c(=O)n(CCOC)c(=S)[nH]c3c2)C1 (configuration not stated) the results were HT1080NT lethal -10%, DT40 TDP1 CPT inconclusive, HT1080 IDH1KD tx -6%, TDP1 cell noCPT inconclusive, IL-1B inflam inh 0 and ELG1 repair inh 8.2µM*.
CCN1CCN(c2ccc(S(=O)(=O)N3CCCCC3)cc2NC(=O)c2cc3ccccc3o2)CC1 was read as HT1080NT lethal 3%, DT40 TDP1 CPT inconclusive, HT1080 IDH1KD tx 3%, TDP1 cell noCPT 16µM*, IL-1B inflam inh -7 and ELG1 repair inh -14%.
`CC(C)n1c(CN(C)Cc2ccccc2)nc2c1c(=O)n(C)c(=O)n2C` gave HT1080NT lethal -9%, DT40 TDP1 CPT 0.73µM*, HT1080 IDH1KD tx inconclusive, TDP1 cell noCPT 0.41µM*, IL-1B inflam inh 3 and ELG1 repair inh 4.1µM*.
Screening Cn1ccnc1SCC(=O)N(C1CCCCC1)C1CCCCC1 returned HT1080NT lethal 1%, DT40 TDP1 CPT inconclusive, HT1080 IDH1KD tx 4%, TDP1 cell noCPT 15µM*, IL-1B inflam inh -17 and ELG1 repair inh -2%.
`COc1ccc(/C=C/C(=O)Nc2ccc(S(=O)(=O)Nc3cc(C)nc(C)n3)cc2)cc1OC` gave HT1080NT lethal -17%, DT40 TDP1 CPT -3%, HT1080 IDH1KD tx 8%, TDP1 cell noCPT -4%, IL-1B inflam inh 14 and ELG1 repair inh 3%.
`Cc1nc(NC(=O)c2cccc(Cl)c2)sc1C(=O)N1CCCCC1` gave HT1080NT lethal -4%, DT40 TDP1 CPT 18µM*, HT1080 IDH1KD tx 0%, TDP1 cell noCPT 18µM*, IL-1B inflam inh inconclusive and ELG1 repair inh inconclusive.
Screening O=c1cc(O)c2sc(Nc3ccc(F)c(Cl)c3)nc2[nH]1 returned HT1080NT lethal -1%, DT40 TDP1 CPT 3.3µM*, HT1080 IDH1KD tx 10%, TDP1 cell noCPT 3.7µM*, IL-1B inflam inh 21 and ELG1 repair inh 1%.
`CC1=C(C(=O)N(C(C)C)C(C)C)CC(CC(=O)NC2CCCC2)C(=O)N1Cc1ccccc1` (configuration not stated) gave HT1080NT lethal 11%, DT40 TDP1 CPT -15%, HT1080 IDH1KD tx -2%, TDP1 cell noCPT inconclusive and IL-1B inflam inh 1.
For CSc1ccc(CNC(=O)C2(C)CCN2C(C)C)cc1 (configuration not stated) the results were HT1080NT lethal 19%, DT40 TDP1 CPT -14%, HT1080 IDH1KD tx 13%, TDP1 cell noCPT -17% and IL-1B inflam inh 7.
O=C(Cc1c(F)cccc1Cl)Nc1ccc(S(=O)(=O)NCC2CCCO2)cc1 (configuration not stated) was read as HT1080NT lethal 17%, DT40 TDP1 CPT -10%, HT1080 IDH1KD tx -7%, TDP1 cell noCPT inconclusive, IL-1B inflam inh -3 and ELG1 repair inh -1%.
For CC(=O)c1cccc(NC(=O)CCS(=O)(=O)c2ccc3c(c2)n(C)c(=O)c(=O)n3C)c1 the results were DT40 TDP1 CPT -4% and TDP1 cell noCPT 1%.
Screening COc1ccc(N(C(=O)c2ccco2)C(C(=O)NC2CCCCC2)c2cccs2)cc1OC (configuration not stated) returned HT1080NT lethal 1%, DT40 TDP1 CPT inconclusive, HT1080 IDH1KD tx -2%, TDP1 cell noCPT inconclusive, IL-1B inflam inh 6 and ELG1 repair inh inconclusive.
`C=C1C(=O)OC2CC1C(OC(C)=O)CC(C)=CCCC(C)=CCC[C@@]2(C)O` (some centres not stated) gave DT40 TDP1 CPT 2.9µM* and TDP1 cell noCPT 3.3µM*.
